Results reported in PubChem BioAssay (NCI).
The panel holds about 83,000 compounds, 20% with a hit somewhere; the sample as a whole holds those more often.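 Compound tested at a single concentration for 48 hours in 96-well plates; a percent growth value below 10 was scored as active.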 Values without a mark were called inactive. Active and inactive are the calls of the source.

Legend:
Assay in all cases: NCI-60 one-dose screen, 48 h (100 = growth as untreated, 0 = no growth, -100 = all killed)
SR leukemia = settings: 10 µM unless noted
RPMI-8226 leukemia = settings: 10 µM unless noted
OVCAR-8 ovarian = settings: 10 µM unless noted
OVCAR-5 ovarian = settings: 10 µM unless noted
OVCAR-4 ovarian = settings: 10 µM unless noted
SK-OV-3 ovarian = settings: 10 µM unless noted
IGROV1 ovarian = settings: 10 µM unless noted
HS 578T breast = settings: 10 µM
NCI/ADR-RES ovarian = settings: 10 µM unless noted
T-47D breast = settings: 10 µM unless noted
BT-549 breast = settings: 10 µM unless noted
MDA-MB-435 melanoma = settings: 10 µM unless noted
SW-620 colon = settings: 10 µM unless noted
MCF7 breast = settings: 10 µM unless noted
HCT-116 colon = settings: 10 µM unless noted
KM12 colon = settings: 10 µM unless noted
OVCAR-3 ovarian = settings: 10 µM unless noted
HCC-2998 colon = settings: 10 µM

Row | SMILES | growth (SR leukemia) | growth (RPMI-8226 leukemia) | growth (OVCAR-8 ovarian) | growth (OVCAR-5 ovarian) | growth (OVCAR-4 ovarian) | growth (SK-OV-3 ovarian) | growth (IGROV1 ovarian) | growth (HS 578T breast) | growth (NCI/ADR-RES ovarian) | growth (T-47D breast) | growth (BT-549 breast) | growth (MDA-MB-435 melanoma) | growth (SW-620 colon) | growth (MCF7 breast) | growth (HCT-116 colon) | growth (KM12 colon) | growth (OVCAR-3 ovarian) | growth (HCC-2998 colon)
1 | Clc1ccc(/C=C/c2cc(N3CCOCC3)c3cc(Cl)c(Cl)cc3n2)cc1 | 59.4% | -40.9% (active) | 100% | 105% | 101% | 105% | 94.3% | 102% | 90.2% | 91.3% | -20.4% (active) | 91% | 111% | 91.7% | 98.3% | 63.5% | – | –
2 | Cc1cccc(Cl)c1NC(=O)c1cnc(Nc2cc(N3CCOCC3)cc(N3CCOCC3)c2)s1 | 15.7% | 89.8% | -36.2% (active) | 23.3% | 60.4% | -38.7% (active) | – | – | 23.6% | 0.787% (active) | 56.3% | 10.3% | 82.2% | 75% | 11.5% | – | 19.7% | –
3 | Cc1cccc(Cl)c1NC(=O)c1cnc(Nc2cc(N3CCOCC3)cc(S(C)(=O)=O)c2)s1 | 43.3% | 70.5% | -2.17% (active) | 15.6% | 53.8% | -23.8% (active) | -49.1% (active) | – | – | -15.6% (active) | 66.7% | 69.9% | 113% | 65% | 13.2% | 87.8% | 32.1% | –
4 | COc1ccc(S(=O)(=O)N(C(C)=O)c2ccccc2/C=C/c2cc[n+]([O-])cc2)cc1 | 16.4% | 22.2% | 14.9% | 35.4% | 42.4% | 6.17% (active) | – | – | 17.5% | 27.2% | 16.2% | -50.8% (active) | 23.6% | 15.2% | 5.12% (active) | 14% | 28.2% | 8.66% (active)
5 | N[C@@H]1CCCN(c2c(/C=C3\SC(=O)NC3=O)cccc2-c2ccccc2)C1 | 22.1% | 13% | 61.1% | 64.4% | 11.4% | 63.6% | – | – | 88.1% | 25.7% | 0.186% (active) | 56.7% | 60.3% | 45.3% | 50.6% | 60.3% | 54.2% | 74.8%
6 | [2H]C1([2H])[C@H](C)O[C@H](C)C([2H])([2H])N1c1ccc(NC(=O)c2cccc(-c3ccc(OC(F)(F)F)cc3)c2C)cn1 | 56.4% | 53.3% | 79.1% | 100% | 65.8% | 63.2% | – | 88.2% | 58.4% | 41.7% | 63.9% | 73.4% | 90% | 66.8% | 56.9% | 73.2% | 84.6% | 82.4%
7 | CC(=O)OC1Oc2ccccc2-c2oc(=O)c(-c3cc4ccc(N(C)C)cc4oc3=O)cc21 (configuration not stated) | -19.9% (active) | -20.5% (active) | 37.1% | 26.3% | 39.1% | 48.1% | – | -3.16% (active) | 38.9% | -4.17% (active) | 15.9% | 44.5% | 61.7% | 68.5% | 20.7% | 71.8% | 43% | –
8 | O=C(c1c(F)ccc(NS(=O)(=O)N2CC[C@@H](F)C2)c1F)c1c[nH]c2ncc(-c3cnc(C4CC4)nc3)cc12 | 21.6% | 36.3% | 31.7% | 58.3% | 64.2% | 3.3% (active) | 17% | – | – | 9.33% (active) | 61.6% | 16.8% | 66.6% | 61.3% | – | 54.4% | 69.4% | –
9 | C[C@@]1(C(=O)Nc2ccc(F)nc2)CCCN1c1nc(Nc2cc(C3CC3)[nH]n2)c2cccn2n1 | -0.827% (active) | 62.1% | 38.6% | 14.7% | 0.224% (active) | 18.7% | 1.38% (active) | – | – | 7.7% (active) | 27.3% | 38.1% | 16.4% | 17.9% | 7.82% (active) | -23.6% (active) | 57.4% | 42.2%
10 | Cc1cc(O)c2c(c1)C1OC(=O)CCCCCN1C1=C2C(=O)c2cccc(OC3CC(O)C(O)C(C)O3)c2C1=O (configuration not stated) | 54.2% | 73.3% | 52.9% | 130% | 90.2% | 89.8% | – | 71.5% | 91% | 85.6% | 83.6% | 13.1% | 99.9% | 17.7% | 24.5% | 83.4% | 7.5% (active) | 73%
11 | Nc1c(C(=O)c2ccccc2)sc2nc(-c3cccs3)cc(-c3cccs3)c12 | 24.4% | 57.7% | 54.8% | 84.5% | 62.6% | 46% | – | 53.4% | 24.4% | 36% | 50.9% | -14.4% (active) | 28.8% | 45.9% | 16.8% | 29.1% | 11.9% | 72.1%
12 | Cc1oc2c(C(=O)N/N=C\c3ccc(O)cc3O)c[nH]c2c1C | 8.4% (active) | 25.3% | 13.7% | 30.7% | 10.8% | 20.6% | – | 58.2% | 1.19% (active) | 25.7% | -8.94% (active) | 42.8% | 39.3% | 8.09% (active) | 10.8% | 28.9% | -16% (active) | 9.7% (active)
13 | N#Cc1c(NC(=O)c2ccco2)[n+]([O-])c2cc(F)c(F)cc2[n+]1[O-] | 8.42% (active) | 17.8% | 38.9% | 119% | 89.7% | 99.4% | 29.6% | – | – | 71.8% | – | 98% | 87.5% | 67.5% | – | 85% | 102% | –
14 | COc1ccc(-c2cc3c(C)nc(N)nc3n(C3CCC(OCCO)CC3)c2=O)cn1 (configuration not stated) | 1.95% (active) | 3.64% (active) | -12.6% (active) | -18.8% (active) | -7.57% (active) | -49.9% (active) | – | – | -14.7% (active) | -50.5% (active) | -18.1% (active) | -18.5% (active) | 7.56% (active) | 1.58% (active) | 7.89% (active) | 5.53% (active) | -10.5% (active) | -0.799% (active)
15 | COc1ccc(/C(C)=C(\c2ccc(Cl)cc2)c2ccc(OCCN3CCCCCC3)cc2)cc1 | 1.94% (active) | 51.2% | 69.1% | 74.3% | 56.4% | 55.7% | – | – | 82.8% | 39.6% | 63.5% | 65.9% | 45% | 36.5% | 38.3% | 31.2% | 58.2% | 82.1%
16 | NS(=O)(=O)c1ccc(CCN2C(=O)/C(=C\c3ccc(Cl)cc3)C=C2c2ccc3ccccc3c2)cc1 | 83.3% | 89.6% | – | 89.5% | 95.3% | 84% | 94.2% | 101% | 95.3% | 71.8% | 95.1% | 97% | 106% | 90.6% | – | 93% | 104% | 94.8%
